Screening data (PubChem BioAssay)
TWEAK-Fn14 inh: inhibitors of TWEAK-Fn14 interaction signaling | TWEAK-stimulated Fn14 reporter cells, luciferase luminescence, 8 h | inhibition, % at 10 µM | actives 2% (n = 360,000); in the data active means inhibition above about 50%
LMP1 NFkB inh: reduces LMP1-driven NF-kappaB luciferase signal; LMP1-induced NF-kappaB luciferase reporter cells, luminescence; inhibition, % at 12.5 µM; actives 0.69% (n = 350,000); in the data active means inhibition above about 41%;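 further: 0% = neutral control wells and 100% = reference inhibitor control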
Peg3 promoter: inhibitors of Peg3 promoter | AID 588405 | HeLa PEG-Prom luciferase reporter, luminescence, overnight | actives 1.7% (n = 360,000) | inhibition, % at 20 µM;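 active means inhibition of at least 50% at 20 µM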
TRPM1 prom inh: inhibitors of MITF-driven TRPM1 promoter in melanoma cells. SK-MEL-5 TRPM1 promoter luciferase, 24 h. inhibition, % at 12.5 µM. actives 0.83% (n = 330,000). AID 488899;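 active means mean inhibition across replicates of 60% or more, whatever share of single replicates reaches that level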
HIF-2a block: blocks HIF-2a reporter activity | inhibition, % at 18.8 µM | AID 624352 | 786-0 RCC cells HIF-2a reporter, luciferase luminescence, overnight | actives 0.72% (n = 360,000);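 active means inhibition of the luminescence signal of 40% or more relative to plate controls, in a single-dose primary screen at 18.75 µM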
TROY signal inh: inhibitors of TROY-dependent NF-kB signaling. AID 1347056. inhibition, % at 10 µM. Q293 LMP1-TROYcd NF-kB luciferase reporter, 4 h. actives 0.98% (n = 360,000);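 active means compounds whose plate-normalised and pattern-corrected inhibition of the luciferase reporter signal at the single screening dose is 50% or more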
Active calls of the source: *; · = not tested or not shown. Most compounds without a hit are left out; they make up all but 4% or so of the library.

SMILES | TWEAK-Fn14 inh | LMP1 NFkB inh | Peg3 promoter | TRPM1 prom inh | HIF-2a block | TROY signal inh
COCCCn1c(-c2ccc(S(=O)(=O)N3CCOCC3)cc2)csc1=Nc1ccccc1 | 71* | 28 | 9 | 29 | 12 | 29
O=C(Nc1nc2cc3c(cc2s1)OCCO3)c1cccs1 | 89* | 32 | -27 | 15 | -47 | 61*
CCOc1ccc(NC(=O)CCCN2C(=O)C(c3ccccc3)Oc3cccnc32)cc1 (stereo not given) | 27 | -4 | 8 | 14 | 5 | -14
NC(=O)Cn1c(=O)n(Cc2ccccc2)c(=O)c2cccnc21 | -3 | -3 | 17 | 4 | 0 | -8
O=C(OCc1cn([C@H]2CN(C(=O)C3CCCCC3)[C@@H](c3ccc(Cl)cc3)C[C@@H]2O)nn1)c1ccccc1 | 4 | -1 | -10 | · | -2 | 9
CCOc1cc(C=NN2CCCCCC2)ccc1O | 2 | -7 | -61 | -25 | -7 | -26
CC1=NC(=O)C(N=Nc2cccc(C(=O)O)c2)N1c1ccccc1 (stereo not given) | 49 | 37 | 47 | 81* | 54* | -65
Fc1ccc2[nH]c3c(N4CCN(c5ccccc5)CC4)ncnc3c2c1 | 102* | 50* | 104* | 33 | -13 | 76*
Cc1cnc(C(=O)OCC(=O)N2C(C)CCCC2C)cn1 (stereo not given) | 4 | -5 | 0 | -9 | 2 | 0
CCNc1cc(N2CCCC2)ccc1[N+](=O)[O-] | -5 | -1 | 8 | 0 | 12 | -12
CCOCCCNC(=O)C(NC(=O)CNC(C)=O)c1ccc(C)cc1 (stereo not given) | 73* | -12 | 11 | -7 | 7 | -10
CC1(C)Cc2c(sc(NC(=O)c3ccc4ncsc4c3)c2C(N)=O)C(C)(C)N1 | -56 | 3 | 22 | 78* | -54 | -31
Cc1onc(-c2ccccc2Cl)c1-c1nc(-c2ccccn2)no1 | 32 | -1 | 14 | 4 | 2 | 18
CCc1ccccc1-n1ncc(C(=O)Nc2ccc(OC)cc2)c1C | -22 | 79* | -271 | -82 | -264 | -31
Cc1cc(O)c(-c2cc(C(=O)Nc3ccc(S(=O)(=O)N4CCOCC4)cc3)[nH]n2)cc1C | 31 | 0 | 60* | 8 | -4 | 35
O=C(OCC(=O)N1CCCC1=O)c1ccc(Cl)cc1[N+](=O)[O-] | -1 | -3 | 18 | 5 | 10 | -1
C/C(CC(=O)NCCN1CCOCC1)=N\NC(=O)c1ccncc1 | 8 | -21 | 19 | -93 | 16 | 12
O=C(NC1CCC(O)CC1)c1ccc(-c2ccc([N+](=O)[O-])cc2)o1 (stereo not given) | -1 | -8 | -26 | 6 | -60 | -17
Cc1cc(=O)oc2cc(OCC(=O)Nc3nnc(C(C)C)s3)ccc12 | 77* | -9 | 9 | 4 | 12 | -1
CCOc1ccc(/C=C/C(=O)N(C)CC(=O)Nc2cccc(F)c2)cc1OCC | -3 | 7 | 11 | 3 | 11 | 18
COc1ccccc1Nc1nnc(SCc2nnc(-c3cc(OC)c(OC)c(OC)c3)o2)s1 | -1 | 4 | 30 | -6 | 2 | 4
O=C(Nc1ccc(Cl)c(Cl)c1)Nc1nc(-c2ccccc2)cs1 | 37 | 56* | -2 | 10 | -43 | 26
CC(Oc1ccc(F)cc1)C(=O)Nc1cccc(S(=O)(=O)N(C)c2ccccc2)c1 (stereo not given) | -8 | 0 | 34 | · | 16 | 9
CCOc1ccc2nc(N(CCCN(C)C)C(=O)c3ccc(S(=O)(=O)N4CCc5ccccc5C4)cc3)sc2c1 | -13 | 5 | 28 | 74* | 12 | -5
CCOC(=O)C1=CCC(c2ccccc2)N(S(=O)(=O)c2ccc(C)cc2)[C@H]1CC (stereo not given in full) | · | · | · | · | 10 | ·
SMILES | TWEAK-Fn14 inh | LMP1 NFkB inh | Peg3 promoter | TRPM1 prom inh | HIF-2a block | TROY signal inh
Cc1cc(C(F)(F)F)c(C#N)c(SCC(=O)Nc2nc3cc(Br)ccc3s2)n1 | 79* | -5 | -167 | -3 | -86 | 72*
CCN(CC)S(=O)(=O)c1ccc2c(c1)N(CC(=O)N1CCCC1)C(=O)CO2 | 12 | -1 | 4 | -14 | 20 | -5
Cc1cc(OCC(=O)Nc2cnn(CCCC(=O)O)c2)ccc1[N+](=O)[O-] | 16 | -1 | -11 | -9 | 13 | 14
O=C1[C@@H]2Cc3ccccc3CN2C(=O)N1c1cccc(F)c1 | 34 | -13 | -110 | -32 | -124 | 62*
CCN(CC)CCNC(=O)C(=O)Nc1ccc2c(c1)N(S(=O)(=O)c1cccs1)CCC2 | -6 | -10 | 11 | -20 | 24 | 7
CCn1c(SCC(=O)NCC2CCCO2)nnc1-c1c[nH]c2ccccc12 (stereo not given) | 63* | 4 | 1 | 9 | 10 | ·
COc1ccc(F)cc1S(=O)(=O)Nc1cc2c3c(c1)CC(=O)N3CCC2 | 7 | 6 | 7 | 9 | 3 | -10
c1ccc(-c2nc(NCc3ccco3)c3ccccc3n2)nc1 | 5 | 63* | 49 | 30 | -4 | -32
COc1ccc(/C=N\NC(=O)c2cc(O)c(O)c(O)c2)cc1COc1ccc(C(=O)OCC(C)C)cc1 | -7 | -3 | 4 | -6 | 17 | -33
CCc1ccc(NC(=S)/N=C(\N)Nc2nc(C)c3cc(CC)ccc3n2)cc1 | 57* | 11 | 15 | 17 | -21 | 41
COc1ccc2ccc3c(c2c1)N=CC1(O3)N(C)c2ccccc2C1(C)C (stereo not given) | 17 | 9 | -39 | 3 | -45 | 48
N=P(N1CCOCC1)(N1CCOCC1)C12CC3CC(CC(C3)C1)C2 | 81* | 4 | 7 | 1 | 13 | ·
CC(C)(C)NC(=O)c1cccc(NC(=O)c2ccc3c(c2)C(=O)N(C(C)(C)C)C3=O)c1 | -4 | -31 | -2 | -8 | -2 | 57*
N#CCC(=O)NNC(=S)Nc1ccccc1C(F)(F)F | 65* | 12 | 24 | 21 | 15 | 16
COc1ccc(OCCOC(=O)c2cc(S(=O)(=O)N3CCOCC3)c(Cl)cc2Cl)cc1 | -27 | 5 | 8 | 3 | 4 | 41
C[C@H](CO)N1C[C@H](C)[C@@H](CN(C)S(=O)(=O)c2ccccc2)Oc2ccc(NC(=O)NC3CCCCC3)cc2C1=O | -1 | 3 | 1 | -11 | 2 | 0
Cc1cccc(N2CCN(C(=S)Nc3ccc4nc(N5CCN(C)CC5)cc(C)c4c3)CC2C)c1 (stereo not given) | -9 | -6 | 76* | 47 | 11 | 18
O=C(NC(NC(=S)Nc1c(Cl)cc(Cl)cc1Cl)C(Cl)(Cl)Cl)OCc1ccccc1 (stereo not given) | 38 | 12 | 37 | 10 | 19 | 37
O=C(COc1ccccc1)Nc1cccc(-c2nnc(-c3ccccc3)o2)c1 | 37 | -9 | -50 | -17 | -162 | -1
